Reference: PubChem BioAssay (Tox21)
Unmarked numbers belong to inactive results. Records with an inconclusive call do not appear. Entries that show only a call come without a potency. The source made the active and inactive calls. Unless noted, the call rests on the fitted dose curve; in most records, active means well fitted curve in the direction sought with a large enough effect in the repeat runs; inconclusive means weak or mixed curves; inactive means no such curve, though single readings can be large; an effect the other way counts as inactive or inconclusive.

Tests used:
[1] = biological target: Estrogen receptor beta (Homo sapiens) (UniProt Q92731); experiment: qHTS assay to identify small molecule agonists of the estrogen receptor beta (ER-beta) signaling pathway (AID 1259377; active means well fitted activation curve with a large enough effect in the signal ratio in the repeat runs, not every such curve was filed as active; the % refers to the signal ratio)
Method in brief: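 Measured by fluorescence intensity from a B/G FRET beta-lactamase substrate (2 h, room temperature) in ER-beta-UAS-bla HEK293T cells treated with DMSO-dissolved compounds for 16 hr at 37C and 5% CO2.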

[2] = qHTS assay to identify small molecule agonists of the androgen receptor (AR) signaling pathway in the presence of an antagonist - cell viability counter screen (AID 1259379);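 further: MDA-kb2 human breast cancer cells carrying an MMTV luciferase reporter; series mostly up to about 92 µM; nearly all actives have a fitted effect of over 25% in size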
Method in brief: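 MDA-kb2 cells (MMTV-luciferase, AR/GR), 3,000/well, 5 h attachment, then 3.0 µM nilutamide (final) and compounds at 15 concentrations. Viability by CellTiter-Fluor fluorescence after 16 h at 37 °C, 0% CO2, in the reporter wells.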

[3] = qHTS assay to identify small molecule agonists of the estrogen receptor beta (ER-beta) signaling pathway - cell viability counter screen (AID 1259380); further: nearly all actives have a fitted effect of over 30% in size
Method in brief: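 ER-beta-UAS-bla HEK293T cells in medium with 2% charcoal-stripped FBS, pre-incubated 6 hr, then treated 16 hr at 37C. Cytotoxicity read in the same wells by CellTiter-Glo luminescence after 30 min at room temperature.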

[4] = qHTS assay to identify small molecule antagonists of the estrogen receptor beta (ER-beta) signaling pathway - cell viability counter screen (AID 1259382); further: series mostly up to about 92 µM; nearly all actives have a fitted effect of over 55% in size
Method in brief: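 ER-beta-UAS-bla HEK293T cells in 2% charcoal-stripped FBS medium, treated with compound plus 1 nM 17-beta-estradiol for 16 h at 37C. Viability read by CellTiter-Glo luminescence after 30 min at room temperature in the same wells.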

[5] = biological target: Estrogen receptor (Homo sapiens) (UniProt P03372); experiment: qHTS assay to identify small molecule agonists of the estrogen receptor alpha (ER-alpha) signaling pathway in the presence of an antagonist (AID 1259383; calls by dose curve; further: top concentration of the series differs between compounds; nearly all actives have a fitted effect of over 15% in size)
Method in brief: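 VM7Luc4E2 cells express endogenous full-length ER-alpha with an ERE-luciferase reporter and were hormone-deprived for 5 days. Compounds at 15 concentrations were added with 10.0nM ICI-182,780 for 22hr at 37C. Luminescence was read with ONE-Glo.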

[6] = qHTS assay to identify small molecule agonists or antagonists of the thyroid stimulating hormone receptor (TSHR) signaling pathway - wild type cell line counter screen (AID 1259384; calls by dose curve)
Method in brief: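 Wild-type HEK293 cells were plated 18 h at 37 C/5% CO2, pin-dosed with compound plus Ro20-1724 medium, held 30 min at room temperature, then given cAMP-d2 and anti-cAMP-cryptate; fluorescence was read after 1 h. Fifteen concentrations, triplicate.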

[7] = biological target: Thyrotropin receptor (Homo sapiens) (UniProt P16473); experiment: qHTS assay to identify small molecule antagonists of the thyroid stimulating hormone receptor (TSHR) signaling pathway (AID 1259385; calls by dose curve; further: nearly all actives have a fitted effect of over 20% in size; further: potency means the concentration at half of the fitted maximal effect)
Method in brief: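 TSHR-HEK293 cells were plated and held 18 h at 37C/5% CO2, then given compound plus Ro20-1724 and stimulated with TSH at 1.5 ng/mL final. After 30 min at room temperature, cAMP was detected with cAMP-d2/anti-cAMP-cryptate (1 h) by fluorescence.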

[8] = qHTS assay to identify small molecule agonists of the estrogen receptor alpha (ER-alpha) signaling pathway in the presence of an antagonist - cell viability counter screen (AID 1259386);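 further: series mostly up to about 92 µM; cells exposed to compounds for 22 h at 37 °C before the viability read; nearly all actives have a fitted effect of over 30% in size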
Method in brief: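 Cell viability in VM7Luc4E2 cells (endogenous full-length ER-alpha) measured by CellTiter-Fluor fluorescence in the same wells as the luciferase screen. Cells pre-cultured 5 days in charcoal-stripped serum, then treated 22 h with compounds at 15 concentrations plus 10.0nM ICI-182,780.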

[9] = biological target: Progesterone receptor (Homo sapiens) (UniProt P06401); experiment: qHTS assay to identify small molecule agonists of the progesterone receptor (PR) signaling pathway (AID 1346784; calls by dose curve; further: nearly all actives have a fitted effect of over 30% in size)
Method in brief: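 The screen uses PR-UAS-bla HEK 293T cells in charcoal-stripped serum (2%). Compounds are applied for 16 hr at 37C after a 6 hr pre-incubation, and reporter activity is detected with a FRET beta-lactamase substrate after 2 hr at room temperature.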

[10] = biological target: Progesterone receptor (Homo sapiens) (UniProt P06401); experiment: qHTS assay to identify small molecule antagonists of the progesterone receptor (PR) signaling pathway (AID 1346795; active means well fitted inhibition curve with a large enough effect in the signal ratio in the repeat runs, not every such curve was filed as active; the % refers to the signal ratio)
Method in brief: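 After 6 hr plating at 37C in 2% stripped-serum medium, PR-UAS-bla HEK293T cells got compounds, then 1 nM R5020. Sixteen hours later, LiveBLAzer substrate was applied for 2 hr at room temperature and fluorescence was recorded.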

[11] = qHTS assay to identify small molecule antagonists of the progesterone receptor (PR) signaling pathway - cell viability counter screen (AID 1346798); further: nearly all actives have a fitted effect of over 50% in size; further: potency means the concentration at half of the fitted maximal effect; on activity change, negative = cytotoxicity: series mostly up to about 92 µM
Method in brief: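 Viability was determined by ATP-based luminescence (CellTiter-Glo) in PR-UAS-bla HEK293T cells cultured in 2% charcoal-stripped serum and incubated 16 hr with compounds under R5020 stimulation.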

[12] = qHTS assay to identify small molecule agonists of the progesterone receptor (PR) signaling pathway - cell viability counter screen (AID 1346799; calls by dose curve; further: nearly all actives have a fitted effect of over 45% in size)
Method in brief: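 Viability was scored by ATP luminescence (CellTiter-Glo, 30 min, room temperature) in the same wells used for the reporter readout, after 16 hr compound exposure of PR-UAS-bla HEK293T cells.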

[13] = qHTS assay to identify small molecule antagonists of the TGF-beta/Smad signaling pathway - cell viability counter screen (AID 1346824); further: nearly all actives have a fitted effect of over 50% in size
Method in brief: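 SBE-bla HEK 293T cells were plated overnight at 37 C, then given compounds in DMSO plus TGF-beta1 (added as 0.25 ng/mL solution) for 5 hr. After the bla read, CellTiter-Glo was added to the same wells and luminescence read after 30 min at room temperature.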

[14] = qHTS assay to identify small molecule agonists of the TGF-beta/Smad signaling pathway - cell viability counter screen (AID 1346829); further: top concentration of the series differs between compounds; nearly all actives have a fitted effect of over 45% in size
Method in brief: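 Luminescence from CellTiter-Glo, read after a 30 min room-temperature incubation, gives cell viability of SBE-bla HEK 293T cells treated 5 hr with compounds at 37 C.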

[15] = qHTS assay to identify small molecule agonists of the TGF-beta/Smad signaling pathway (AID 1346859; active means well fitted activation curve with a large enough effect in the signal ratio in the repeat runs, not every such curve was filed as active; the % refers to the signal ratio; further: series mostly up to about 77 µM)
Method in brief: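 Dual-wavelength fluorescence (460/530 nm emission) quantified beta-lactamase expression under the Smad binding element in HEK 293T cells following 5 hr compound treatment at 37 C.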

[16] = biological target: Thyrotropin-releasing hormone receptor (Homo sapiens) (UniProt P34981); experiment: qHTS assay to identify small molecule antagonists of the thyrotropin-releasing hormone receptor (TRHR) signaling pathway (AID 1346877; active means well fitted inhibition curve with a large enough effect in the repeat runs, not every such curve was filed as active; further: series mostly up to about 51 µM)
Method in brief: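 TRHR-expressing HEK293 cells loaded with calcium dye for 2 h at 37 C; compounds pre-incubated 5 min at room temperature before TRH challenge at 1 nM final. Intracellular calcium fluorescence read kinetically for 3 min; 15 concentrations in triplicate.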

[17] = biological target: Thyrotropin-releasing hormone receptor (Homo sapiens) (UniProt P34981); experiment: qHTS assay to identify small molecule agonists of the thyrotropin-releasing hormone receptor (TRHR) signaling pathway (AID 1346891; calls by dose curve; further: series mostly up to about 58 µM)
Method in brief: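 Kinetic fluorescence (3 min, 1 s intervals) reported intracellular calcium after compound transfer onto TRHR-Hek293 cells pre-loaded with dye for 2 h at 37 °C.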

[18] = biological target: Estrogen receptor beta (Homo sapiens) (UniProt Q92731); experiment: qHTS assay to identify small molecule antagonists of the estrogen receptor beta (ER-beta) signaling pathway (AID 1259378; active means well fitted inhibition curve with a large enough effect in the signal ratio in the repeat runs, not every such curve was filed as active; the % refers to the signal ratio)
Method in brief: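 ER-beta-UAS-bla HEK293T (GripTite) cells in 2% charcoal-stripped FBS medium were preincubated 6 hr at 37C, dosed with compound, then stimulated with 1 nM E2 (final) for 16 hr; beta-lactamase reporter read by B/G FRET fluorescence after 2 hr substrate loading.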

Thyrotropin-releasing hormone receptor (Homo sapiens), sequence (P34981 whole entry, looked up): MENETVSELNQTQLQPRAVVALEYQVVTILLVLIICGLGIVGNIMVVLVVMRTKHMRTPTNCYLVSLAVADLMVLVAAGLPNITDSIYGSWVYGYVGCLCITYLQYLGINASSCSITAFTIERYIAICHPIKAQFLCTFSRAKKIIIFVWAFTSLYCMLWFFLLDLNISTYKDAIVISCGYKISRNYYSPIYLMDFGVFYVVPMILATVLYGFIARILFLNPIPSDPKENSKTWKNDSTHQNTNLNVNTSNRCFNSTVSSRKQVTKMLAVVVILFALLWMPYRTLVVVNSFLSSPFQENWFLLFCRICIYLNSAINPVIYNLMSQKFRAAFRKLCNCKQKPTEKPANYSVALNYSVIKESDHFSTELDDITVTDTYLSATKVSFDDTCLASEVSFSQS
Thyrotropin receptor (Homo sapiens), sequence (P16473 whole entry, looked up): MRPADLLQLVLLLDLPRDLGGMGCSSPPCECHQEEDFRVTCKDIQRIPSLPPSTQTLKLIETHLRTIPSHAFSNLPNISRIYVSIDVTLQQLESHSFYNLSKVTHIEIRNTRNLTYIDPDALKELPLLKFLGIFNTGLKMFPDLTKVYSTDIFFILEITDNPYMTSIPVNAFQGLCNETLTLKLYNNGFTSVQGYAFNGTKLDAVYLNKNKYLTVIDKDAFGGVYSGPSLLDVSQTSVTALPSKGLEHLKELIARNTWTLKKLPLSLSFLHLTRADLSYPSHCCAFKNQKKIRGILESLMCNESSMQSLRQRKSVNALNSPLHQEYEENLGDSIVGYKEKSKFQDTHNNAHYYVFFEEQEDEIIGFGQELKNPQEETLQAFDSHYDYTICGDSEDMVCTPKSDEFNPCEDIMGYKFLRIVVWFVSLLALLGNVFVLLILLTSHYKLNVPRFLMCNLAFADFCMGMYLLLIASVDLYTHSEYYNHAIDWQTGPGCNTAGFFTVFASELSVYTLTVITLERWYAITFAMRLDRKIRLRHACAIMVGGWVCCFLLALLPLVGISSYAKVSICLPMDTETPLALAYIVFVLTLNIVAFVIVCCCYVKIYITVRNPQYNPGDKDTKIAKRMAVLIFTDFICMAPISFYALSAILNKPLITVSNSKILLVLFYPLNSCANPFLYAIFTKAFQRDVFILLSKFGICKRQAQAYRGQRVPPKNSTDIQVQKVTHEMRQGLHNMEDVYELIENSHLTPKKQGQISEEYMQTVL
Estrogen receptor (Homo sapiens), sequence (P03372 whole entry, looked up): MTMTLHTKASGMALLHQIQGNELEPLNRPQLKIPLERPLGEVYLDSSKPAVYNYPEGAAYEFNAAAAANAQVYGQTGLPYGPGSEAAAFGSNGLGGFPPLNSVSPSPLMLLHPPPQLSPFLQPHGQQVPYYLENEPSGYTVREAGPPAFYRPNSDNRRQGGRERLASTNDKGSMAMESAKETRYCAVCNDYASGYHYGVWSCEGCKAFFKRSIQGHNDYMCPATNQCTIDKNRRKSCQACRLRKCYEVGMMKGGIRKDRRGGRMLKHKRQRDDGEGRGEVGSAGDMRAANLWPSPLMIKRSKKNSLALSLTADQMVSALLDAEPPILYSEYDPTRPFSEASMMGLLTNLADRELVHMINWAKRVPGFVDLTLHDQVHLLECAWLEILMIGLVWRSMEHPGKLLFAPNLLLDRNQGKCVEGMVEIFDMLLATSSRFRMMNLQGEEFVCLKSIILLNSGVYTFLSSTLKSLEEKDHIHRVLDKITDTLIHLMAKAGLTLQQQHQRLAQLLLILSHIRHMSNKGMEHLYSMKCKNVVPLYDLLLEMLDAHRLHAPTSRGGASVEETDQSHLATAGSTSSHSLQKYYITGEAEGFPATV
Progesterone receptor (Homo sapiens), sequence (P06401 whole entry, looked up): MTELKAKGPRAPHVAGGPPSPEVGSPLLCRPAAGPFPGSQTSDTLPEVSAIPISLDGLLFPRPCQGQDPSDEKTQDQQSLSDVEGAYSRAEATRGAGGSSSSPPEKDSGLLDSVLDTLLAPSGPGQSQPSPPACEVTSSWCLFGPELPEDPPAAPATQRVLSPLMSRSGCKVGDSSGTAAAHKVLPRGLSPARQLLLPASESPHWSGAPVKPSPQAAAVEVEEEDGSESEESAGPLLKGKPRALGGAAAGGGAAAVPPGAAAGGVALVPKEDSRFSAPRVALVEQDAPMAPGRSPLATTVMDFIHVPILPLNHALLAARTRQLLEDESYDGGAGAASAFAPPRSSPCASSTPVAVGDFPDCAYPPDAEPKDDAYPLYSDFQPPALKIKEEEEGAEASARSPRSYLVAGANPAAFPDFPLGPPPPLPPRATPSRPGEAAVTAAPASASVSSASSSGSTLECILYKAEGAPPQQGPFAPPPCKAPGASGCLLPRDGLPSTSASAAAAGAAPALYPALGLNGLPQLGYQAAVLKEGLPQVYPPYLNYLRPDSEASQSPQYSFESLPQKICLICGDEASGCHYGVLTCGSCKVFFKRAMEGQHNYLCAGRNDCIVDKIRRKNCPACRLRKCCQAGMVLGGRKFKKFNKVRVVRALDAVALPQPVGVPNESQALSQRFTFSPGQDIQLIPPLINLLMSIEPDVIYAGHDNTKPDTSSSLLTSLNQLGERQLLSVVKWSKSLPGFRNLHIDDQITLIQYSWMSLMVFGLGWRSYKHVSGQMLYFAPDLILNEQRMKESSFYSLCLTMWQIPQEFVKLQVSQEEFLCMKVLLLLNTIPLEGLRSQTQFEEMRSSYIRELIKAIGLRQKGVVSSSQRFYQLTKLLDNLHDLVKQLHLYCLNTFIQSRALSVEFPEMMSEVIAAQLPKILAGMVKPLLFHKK
Estrogen receptor beta (Homo sapiens), sequence (Q92731 whole entry, looked up): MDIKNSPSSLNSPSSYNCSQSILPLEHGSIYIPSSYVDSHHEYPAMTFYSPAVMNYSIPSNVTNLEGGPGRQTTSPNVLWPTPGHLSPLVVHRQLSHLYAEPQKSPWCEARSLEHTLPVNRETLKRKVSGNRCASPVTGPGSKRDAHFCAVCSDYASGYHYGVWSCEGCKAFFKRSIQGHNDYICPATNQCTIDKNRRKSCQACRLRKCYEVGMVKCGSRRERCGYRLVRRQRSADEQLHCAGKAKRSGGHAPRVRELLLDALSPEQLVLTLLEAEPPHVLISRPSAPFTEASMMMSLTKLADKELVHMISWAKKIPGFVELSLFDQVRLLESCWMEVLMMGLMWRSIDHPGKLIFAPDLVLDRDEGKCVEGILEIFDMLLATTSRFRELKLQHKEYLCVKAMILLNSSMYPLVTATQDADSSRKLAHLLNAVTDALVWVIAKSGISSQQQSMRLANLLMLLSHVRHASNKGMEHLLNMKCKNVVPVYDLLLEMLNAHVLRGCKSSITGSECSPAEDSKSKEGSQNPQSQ

## NS(=O)(=O)c1cc(-c2nn[nH]n2)c(NCc2cccs2)cc1Cl
[1]
  outcome: inactive
[2]
  Potency: inactive
[3]
  Potency: inactive
[4]
  outcome: inactive
[5]
  Potency: inactive
[6]
  outcome: inactive
[7]
  Potency: inactive
[8]
  Potency: inactive
[9]
  Potency: inactive
[10]
  Potency: inactive
[11]
  Potency: inactive
[12]
  Potency: inactive
[13]
  outcome: inactive
[14]
  outcome: inactive
[15]
  outcome: inactive
[16]
  outcome: inactive
[17]
  Potency: inactive

## CCOC(=O)[C@H](CCc1ccccc1)N[C@@H](C)C(=O)N1Cc2cc(OC)c(OC)cc2C[C@H]1C(=O)O
[1]
  outcome: inactive
[18]
  Potency: inactive
[2]
  Potency: inactive
[3]
  Potency: inactive
[4]
  outcome: inactive
[5]
  Potency: inactive
[6]
  outcome: inactive
[7]
  Potency: inactive
[8]
  Potency: inactive
[9]
  Potency: inactive
[10]
  Potency: inactive
[11]
  Potency: inactive
[12]
  Potency: inactive
[13]
  outcome: inactive
[14]
  outcome: inactive
[15]
  outcome: inactive
[16]
  outcome: inactive
[17]
  Potency: inactive

## CCCCNc1ccc(C(=O)OCCN(CC)CC)cc1
[1]
  outcome: inactive
[18]
  Potency: inactive
[2]
  Potency: inactive
[4]
  outcome: inactive
[5]
  Potency: inactive
[6]
  outcome: inactive
[7]
  Potency: inactive
[8]
  Potency: inactive
[9]
  Potency: inactive
[10]
  Potency: inactive
[11]
  Potency: inactive
[12]
  Potency: inactive
[13]
  outcome: inactive
[14]
  outcome: inactive
[15]
  outcome: inactive
[16]
  outcome: inactive
[17]
  Potency: inactive

## CC(=O)N(CC(O)CN(C(C)=O)c1c(I)c(C(=O)NCC(O)CO)c(I)c(C(=O)NCC(O)CO)c1I)c1c(I)c(C(=O)NCC(O)CO)c(I)c(C(=O)NCC(O)CO)c1I (centres undefined)
[1]
  outcome: inactive
[18]
  Potency: inactive
[2]
  Potency: inactive
[4]
  outcome: inactive
[5]
  Potency: inactive
[6]
  outcome: inactive
[7]
  Potency: inactive
[9]
  Potency: inactive
[10]
  Potency: inactive
[11]
  Potency: inactive
[12]
  Potency: inactive
[13]
  outcome: inactive
[14]
  outcome: inactive
[15]
  outcome: inactive
[16]
  outcome: inactive
[17]
  Potency: inactive

## CC(C)Nc1nc(N)nc(Cl)n1
[1]
  outcome: inactive
[2]
  Potency: inactive
[4]
  outcome: inactive
[6]
  outcome: inactive
[7]
  Potency: inactive
[8]
  Potency: inactive
[10]
  Potency: inactive
[11]
  Potency: inactive
[12]
  Potency: inactive
[13]
  outcome: inactive
[14]
  outcome: inactive
[15]
  outcome: inactive
[16]
  outcome: inactive
[17]
  Potency: inactive

## Cc1c(-c2ccccc2)oc2c(C(=O)OCCN3CCCCC3)cccc2c1=O
[1]
  outcome: inactive
[2]
  Potency: inactive
[3]
  Potency: inactive
[4]
  outcome: inactive
[5]
  Potency: inactive
[6]
  outcome: inactive
[7]
  Potency: 23.7 µM (active)
[8]
  Potency: inactive
[9]
  Potency: inactive
[11]
  Potency: inactive
[13]
  outcome: inactive
[16]
  outcome: inactive
[17]
  Potency: inactive

## O=C1CCCCCCCCCCC(=O)OCCO1
[1]
  outcome: inactive
[18]
  Potency: inactive
[2]
  Potency: inactive
[3]
  Potency: inactive
[4]
  outcome: inactive
[5]
  Potency: inactive
[6]
  outcome: inactive
[7]
  Potency: inactive
[8]
  Potency: inactive
[9]
  Potency: inactive
[13]
  outcome: inactive
[14]
  outcome: inactive
[15]
  outcome: inactive
[16]
  outcome: inactive
[17]
  Potency: inactive

## O=C(O)c1ccccc1Nc1cc(Cl)ccc1C(=O)O
[1]
  activation: 0.616% [at 19 µM]
[2]
  activity change, negative = cytotoxicity: -0.898% [at 19 µM]
[3]
  activity change, negative = cytotoxicity: -3.75% [at 19 µM]
[4]
  activity change, negative = cytotoxicity: -13.6% [at 19 µM]
[5]
  activation: -1.25% [at 19 µM]
[6]
  cAMP activity change: 0.0654% [at 18.9 µM]
[7]
  activity change, negative = inhibition: 2.68% [at 19 µM]
[8]
  activity change, negative = cytotoxicity: -2.8% [at 19 µM]
[11]
  Potency: 13 µM (active)
[13]
  viability change, negative = cytotoxic: 0.61% [at 15.8 µM]
[14]
  activity change, negative = cytotoxicity: 9.07% [at 15.8 µM]
[15]
  activation: -1.11% [at 15.8 µM]
[16]
  activity, negative = inhibition: 1.01% [at 10.5 µM]
[17]
  activation: -0.215% [at 11.8 µM]
